AHR act: AHR activators, primary screen, cell-based, luminescence, luciferase reporter, human. AHR-responsive luciferase reporter cells. activation, % at 5 µM. hit rate 2.5% among 320,000; in the data active = activation above about 47%;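 note: 0% = vehicle wells and 100% = reference agonist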
DAX1 inh-1: DAX1 (NR0B1) inhibitors, primary screen, cell-based, HEK293, Gal4-DAX1, luciferase luminescence; HEK293 Gal4-DAX1 luciferase reporter; inhibition, % at 6.75 µM; Nuclear receptor subfamily 0 group B member 1 (Homo sapiens), P51843; hit rate 0.99% among 340,000;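 active = inhibition above the mean over all tested compounds plus 3 SD, cut at about 4.2% in these data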;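 note: 0% = DAX1-transfected cells with DMSO and 100% = empty-vector control cells with DMSO; inhibition shows as a rise in luminescence from relieved DAX1 repression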
ssDAF-12 act: S. stercoralis DAF-12 nuclear receptor activators, primary screen, cell-based, luminescence, HEK293, GRIP1 co-expression, lit1-tk-luc; Nuclear hormone receptor DAF-12 (Strongyloides stercoralis); HEK293 ssDAF-12/GRIP1 lit1-tk-luc reporter; % of 3 µM dafachronic acid response; activation, % at 6.8 µM; hit rate 1% among 370,000; AID 652126, 2013;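 active = activation above the mean over all tested compounds plus 3 SD, cut at about 0.9% in these data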;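 note: 0% = DMSO-only wells and 100% = 3 µM delta7-dafachronic acid wells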
hcDAF-12 act: H. contortus DAF-12 nuclear receptor activators, primary screen, cell-based, luminescence, HEK293, lit1-tk-luc reporter. HEK293 hcDAF-12 lit1-tk-luc reporter; 0% DMSO, 100% Δ7-dafachronic acid. activation, % at 6.8 µM. hit rate 1.4% among 370,000. AID 652067, 2013;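 active = activation above the mean of all tested compounds plus 3 SD, cut at about 5.5% in these data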;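 note: 100% = response to 3 µM Δ7-dafachronic acid high control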
hgDAF-12 ag: H. glycines DAF-12 receptor agonists, primary screen, cell-based, luminescence, HEK293, GAL4 fusion, UAS-luciferase | Nuclear hormone receptor DAF-12 (Heterodera glycines), GAL4 fusion | HEK293 GAL4-hgDAF12 UAS-luciferase reporter, agonist luminescence; normalized to butyrate control | activation, % at 6.8 µM | hit rate 1.8% among 370,000;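 active = activation above a cutoff set at the mean of all screened compounds plus 3 SD, cut at about 10% in these data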;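 note: 0% = DMSO wells and 100% = sodium butyrate wells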
DAX1 inh-2: DAX1 (NR0B1) inhibitors on StAR promoter, primary screen, cell-based, luminescence, SF-1 (NR5A1), full-length DAX-1 | HEK293T StAR-luciferase reporter, SF-1/DAX-1 repression relief | inhibition, % at 6.8 µM | hit rate 1.1% among 370,000 | AID 652010, 2013;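 active = inhibition above the mean over all tested compounds plus 3 SD, cut at about 3.6% in these data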;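 note: 0% = DAX-1 cells with DMSO and 100% = cells lacking DAX-1 with DMSO; higher inhibition means more luminescence from relief of DAX-1 repression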
hgDAF12 ag: H. glycines DAF-12 receptor agonists, confirmation, cell-based, luminescence, HEK293, GAL4-LBD fusion | shares compounds with hgDAF-12 ag | HEK293 GAL4-hgDAF12 luciferase reporter, agonist mode; percent of butyrate response | activation, % at 6.8 µM | hit rate 80% among 3,300;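 active = mean activation over triplicate wells above the hit cutoff derived from the earlier primary screen, cut at about 11% in these data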;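 note: 0% = DMSO low control and 100% = 2 mM sodium butyrate high control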
LXR ag 2: LXR agonists, Gal4 luciferase reporter, confirmation, counter-screen for hgDAF-12 agonist project, cell-based, luminescence, HEK293, H. glycines campaign | shares compounds with hgDAF-12 ag | 24 h | activation, % at 6.8 µM | 3,300 tested, under 10 active;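 active = mean activation of the triplicate above a set limit carried over from the primary screen, none filed active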
Target sequence (P55055 whole entry, looked up, the tested form may be a part): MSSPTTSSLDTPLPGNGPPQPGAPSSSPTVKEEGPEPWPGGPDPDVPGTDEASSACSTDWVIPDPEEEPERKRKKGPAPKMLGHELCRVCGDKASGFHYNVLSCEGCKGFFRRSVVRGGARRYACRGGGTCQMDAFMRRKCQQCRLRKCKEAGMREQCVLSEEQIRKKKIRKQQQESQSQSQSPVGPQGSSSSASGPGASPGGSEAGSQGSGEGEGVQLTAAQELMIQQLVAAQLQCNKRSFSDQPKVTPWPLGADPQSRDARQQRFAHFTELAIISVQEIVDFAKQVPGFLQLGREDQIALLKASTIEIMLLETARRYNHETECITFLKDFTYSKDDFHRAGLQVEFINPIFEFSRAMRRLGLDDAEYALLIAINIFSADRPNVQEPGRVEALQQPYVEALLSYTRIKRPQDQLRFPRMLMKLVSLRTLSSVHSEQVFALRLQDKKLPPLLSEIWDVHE
Active calls of the source: *; · = no result given. In the library only some 5.7% were active in any assay of this set; here they are far more common.

SMILES | AHR act | DAX1 inh-1 | ssDAF-12 act | hcDAF-12 act | hgDAF-12 ag | DAX1 inh-2 | hgDAF12 ag | LXR ag 2
CCCC(CCC)=NNC(=O)c1ccccc1F | 5 | 3 | 0 | 2 | 16* | 3 | 4 | 0
COc1ccccc1NC(=O)C(=O)NCCCN1CCCC1=O | 18 | 1 | -1 | 1 | 2 | 3 | · | ·
COc1ccc(NC(=O)CSCC(=O)Oc2c(OC)cccc2OC)cc1 | 3 | 0 | -1 | -1 | 2 | 0 | · | ·
Cc1nc2ccc(S(=O)(=O)Nc3cc(-c4nc5cccnc5s4)ccc3C)cc2s1 | 53* | 1 | 0 | 5 | 17* | 3 | 10 | 0
O=C(NNC(=O)c1cc2ccccc2oc1=O)c1ccccc1 | -2 | 0 | -1 | 0 | 1 | 0 | · | ·
COc1ccc(CCc2ccnc3ccccc23)cc1 | · | -1 | -1 | -1 | 0 | -2 | · | ·
Cc1ccccc1Nc1nnc(SCC2CCCCO2)s1 (stereo not drawn) | -4 | 1 | 0 | 2 | 15* | 4.2* | 17* | 1
O=C1CCc2cc(S(=O)(=O)Nc3ccccc3F)ccc2N1 | -1 | 0 | -2 | 0 | 25* | 0 | 0 | 0
Cc1ccc(N2CCN(C(=O)c3cn(CC4CCCCC4)nn3)C(C)C2)cc1 (stereo not drawn) | 16 | 1 | 1.0* | 2 | 15* | 4.3* | 13* | 1
COc1ccc(O)c(C2=Nc3ccccc3N=C(c3ccccc3)C2)c1 | 18 | 3 | 0 | 3 | 14* | 1 | 0 | 0
Cc1ccc(O)c(N=Cc2sc3ccccc3c2Cl)c1 | 30 | 1 | 0 | 3 | -4 | 0 | · | ·
S=C(NCc1ccco1)Nc1ccc(Br)cc1Cl | 3 | · | -1 | 2 | 13* | 0 | 4 | 0
CC(CN1CCCCC1)C(=O)NN (stereo not drawn) | 1 | 0 | -1 | -1 | -1 | 0 | · | ·
Cc1ccc(-c2cc(C(=O)N/N=C/c3c[nH]c4ccccc34)[nH]n2)cc1 | · | -2 | -1 | 0 | 14* | -2 | 6 | 0
Cc1cnc(NC(=O)C2CCCO2)s1 (stereo not drawn) | 5 | 0 | -1 | 0 | 15* | 0 | 4 | 0
O=C(NC1CC1)c1ccc(-c2cnc3cccnn23)cc1 | · | · | -1 | 1 | 14* | 4.4* | 9 | 0
C/C(CC(=O)NCc1ccc(Cl)cc1)=N\NC(=O)c1ccccc1F | 3 | 2 | 1.5* | 1 | 14* | 2 | 0 | 0
CCOC(=O)c1c(C)[nH]c(C)c1C(=O)CSc1nc(N)cc(=O)[nH]1 | 7 | -1 | -2 | -1 | 0 | 0 | · | ·
Cc1oc(-c2ccc(-c3ccccc3)cc2)nc1CN(C)C1CCOC1 (stereo not drawn) | 0 | 1 | 0 | 2 | 16* | 1 | 14* | 0
C/C(N)=C(/C#N)C(=O)CSc1nnc(-c2ccccc2Br)o1 | 5 | 0 | 0 | 3 | 14* | 3.8* | 17* | 1
Cc1nn2cc(-c3ccc(-c4ccccc4)cc3)nc2s1 | -1 | 1 | 1 | 5.7* | 15* | 2 | 16* | 1
COC1=C/C(=C/c2c(N)n3nc(-c4ccc(C)cc4)sc3nc2=O)C=CC1=O | · | -1 | 1 | 6.2* | 13* | 1 | 8 | 0
c1ccc(-c2cc3nccc(-c4ccccn4)n3n2)cc1 | 38 | 4 | 0 | 4 | 23* | 1 | 16* | 1
O=C1NCCN(Cc2ccc(Cl)c(F)c2)C1CC(=O)N1CCCCO1 (stereo not drawn) | -2 | 0 | -1 | 1 | -1 | 0 | · | ·
COc1ccc(-c2nc(C#N)c(NCc3ccco3)o2)cc1 | 45 | 1 | -1 | -1 | 16* | 2 | 16* | 0
SMILES | AHR act | DAX1 inh-1 | ssDAF-12 act | hcDAF-12 act | hgDAF-12 ag | DAX1 inh-2 | hgDAF12 ag | LXR ag 2
O=C(Nc1ccc(Cl)cn1)Nc1ccc(Cl)cn1 | 14 | 0 | -2 | 0 | 1 | -1 | · | ·
O=C(O)CCC(=O)Nc1ccccc1C(=O)NCCc1ccccc1 | 16 | 1 | 1 | 5.9* | 19* | 2 | 7 | 0
CCOC(=O)N1CCN(C(=O)C[C@@H]2C[C@@]3(C(=O)OCC)CCC=C3N(CCC3=CCCCC3)C2=O)CC1 | · | · | -1 | -1 | -2 | 1 | · | ·
Cn1nnc2cc(C(=O)Nc3ccc4ccccc4c3)ccc21 | -12 | 1 | 0 | 2 | 15* | 2 | 17* | 1
O=C(Nc1ccc2c(c1)Cc1ccccc1-2)c1ccc(Br)o1 | 1 | 0 | -1 | -1 | 6 | 0 | · | ·
C/C(=N/NC(=O)c1ccccc1)c1ccc(NC(=O)C(F)(F)F)cc1 | 8 | 2 | 0 | 4 | 14* | 2 | 5 | 0
Cc1ncsc1C(=O)N1N=C2/C(=C/c3ccccc3)CCCC2C1c1ccccc1 (stereo not drawn) | 14 | 0 | -1 | 1 | -1 | 0 | · | ·
CCCCc1ccc2nc(NC(=O)c3ccco3)sc2c1 | · | · | 0 | 5 | 22* | · | 19* | 1
CC(=O)c1ccc(S(=O)(=O)N2CCN(C(=O)CN3C(=O)NC4(CCCC4)C3=O)CC2)cc1 | 2 | 0 | -1 | 0 | -2 | 1 | · | ·
C/C(=N\Nc1nncc2ccccc12)c1ccc(OCC(=O)N(C)C)cc1 | -1 | 1 | 0 | 5 | 16* | 2 | 4 | 0
COc1ccc(CCN2C(=O)NC(NS(=O)(=O)c3ccc(NC(C)=O)cc3)(C(F)(F)F)C2=O)cc1OC (stereo not drawn) | 0 | 0 | -1 | -1 | -2 | 0 | · | ·
CSc1c(N(C)C)c(=O)c1=S | · | · | -1 | 0 | -1 | 0 | · | ·
COc1ccc2nc(SCC(N)=O)[nH]c2c1 | 3 | 1 | -1 | -1 | 0 | 0 | · | ·
Cc1ccc(Nc2ncccc2C(N)=O)cc1[N+](=O)[O-] | 2 | 3 | 0 | 3 | 16* | 2 | 14* | 1
COc1ccc(C(=O)N/C(=C\c2cn(S(=O)(=O)N(C)C)c3ccccc23)C(=O)NCCCN2CCOCC2)cc1 | 0 | 0 | -1 | 2 | -1 | 2 | · | ·

Screens (PubChem BioAssay)
